According to paper PMC5540273 (PLoS ONE, 2017):
Where “and” joins values, the source holds several entries; their conditions need not be identical. Identical values can stand only once. Like-named read-outs stand apart in the source and are kept apart here.

Columns and labels:
Details in all cases: concentration: 1 μM, replicates: in singlicate, n = 1
[1] = system: MKK7
[2] = system: MKNK1
[3] = system: MKNK2
[4] = system: T1, MLCK
T1 construct: gene MYLK3

[5] = system: T2, MLK1
T2 construct: gene MAP3K9

[6] = system: MLK2
[7] = system: MLK3
[8] = system: MRCKA
[9] = system: T3, MRCKB
T3 construct: gene CDC42BPB

[10] = system: MST1R
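Note: KINOMEscan kinase panel screen.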

Compound	%Inh [1] [%]	%Inh [2] [%]	%Inh [3] [%]	%Inh [4] [%]	%Inh [5] [%]	%Inh [6] [%]	%Inh [7] [%]	%Inh [8] [%]	%Inh [9] [%]	%Inh [10] [%]	%Inh ([1]; 1 µM)	%Inh ([2]; 1 µM)	%Inh ([3]; 1 µM)	%Inh ([4]; 1 µM)	%Inh ([5]; 1 µM)	%Inh ([6]; 1 µM)	%Inh ([7]; 1 µM)	%Inh ([8]; 1 µM)	%Inh ([9]; 1 µM)	%Inh ([10]; 1 µM)
CCn1cnc2c(N)ncnc21 [GW345098]	0	0	0	1	6	12	4	0	2	0	–	–	–	–	–	–	–	–	–	–
COc1cc2c(cc1OC[C@@H](O)CO)ncc1c3ccc(C#N)cc3[nH]c21	0	97.1	99.4	94.5	3	0	0	0	0	9	–	–	–	–	–	–	–	–	–	–
[2H]C([2H])(c1cccc(C(F)(F)F)c1C)n1ccn2c(=O)nc(N3CCOCC3)cc12 [GSK2336394]	14	3	6	3	0	0	21	23	0	33	–	–	–	–	–	–	–	–	–	–
COc1ccc(S(=O)(=O)NC2CCN(c3cc(C)nc(Nc4cccc(C#N)c4)n3)CC2)cc1.O=C(O)C(F)(F)F [GSK1653539]	0	0	20	0	0	0	27	0	0	48	–	–	–	–	–	–	–	–	–	–
Cl.Oc1cccc(Nc2ccnc3cc(-c4ccncc4)ccc23)c1 [GW494601]	0	0	21	0	0	0	1	1	0	36	–	–	–	–	–	–	–	–	–	–
O=c1cc(N2CCOCC2)nc2n(Cc3cccc(Cl)c3Cl)c(C3CC3)nn12 [GSK2358994]	0	0	0	0	0	0	14	0	0	14	–	–	–	–	–	–	–	–	–	–
O=C(Nc1cccc(-c2nn3ncccc3c2-c2ccnc(Nc3cccc(C(F)(F)F)c3)n2)c1)c1c(F)cccc1F [GSK299495]	0	0	24	11	0	0	0	58	68	44	–	–	–	–	–	–	–	–	–	–
O=C1NC(=O)C(N2CCc3ccccc32)=C1c1cccc(Cl)c1 [SB-408010]	0	18	46	0	0	0	0	0	15	5	–	–	–	–	–	–	–	–	–	–
COc1ccc(CNC(=O)NC2CCN(c3ccnc(Nc4ccc(OC)cc4)n3)C2)cc1 (stereo not drawn) [GSK1379727]	14	0	0	0	0	0	0	0	4	40	–	–	–	–	–	–	–	–	–	–
CCc1nc(-c2cccc(C)c2)c(-c2ccnc(NCc3ccccc3)c2)s1	0	1	0	0	0	0	0	0	0	8	–	–	–	–	–	–	–	–	–	–
CC(C)(CN)c1nc(-c2ccc(Cl)c(O)c2)c(-c2ccncc2)[nH]1.O=C(O)C(F)(F)F [SB-477794]	–	–	–	–	–	–	–	–	–	–	26% and 0%	9% and 0%	9% and 0%	0% and 14%	0% and 7%	0% and 10%	0% and 32%	46% and 35%	76% and 72%	39% and 0%
NS(=O)(=O)CCc1cccc(Nc2nccc(-c3c(-c4cccc(NC(=O)c5c(F)cccc5F)c4)nn4ccccc34)n2)c1 [GSK336735]	100	0	0	20	0	3	43	92.2	96.2	62	–	–	–	–	–	–	–	–	–	–
Cc1c2ccc(N(C)c3ccnc(Nc4cccc(S(N)(=O)=O)c4)n3)cc2nn1Cc1ccccc1.Cl.Cl [GW787226]	15	0	0	0	0	50	26	0	0	0	–	–	–	–	–	–	–	–	–	–
O=C(NCCNc1ccnc(Nc2ccc(F)cc2)n1)c1cc2ccccc2s1 [GSK1379874]	0	2	0	0	6	0	17	13	0	30	–	–	–	–	–	–	–	–	–	–
Cn1cc(-c2ccc3c(c2)CCN3C(=O)Cc2ccccc2Cl)c2c(N)ncnc21 [GSK2608885]	0	7	0	22	32	0	45	84	92.2	100	–	–	–	–	–	–	–	–	–	–
Cc1cccc(-c2nc(Nc3ccc4ncsc4c3)c3ccccc3n2)n1 [GW867588]	0	16	0	0	7	20	1	2	33	0	–	–	–	–	–	–	–	–	–	–
N#Cc1c(N2CCOCC2)sc(-c2ccn[nH]2)c1-c1ccc(Cl)cc1	20	26	0	0	0	5	22	0	0	1	–	–	–	–	–	–	–	–	–	–

Compound	%Inh [1] [%]	%Inh [2] [%]	%Inh [3] [%]	%Inh [4] [%]	%Inh [5] [%]	%Inh [6] [%]	%Inh [7] [%]	%Inh [8] [%]	%Inh [9] [%]	%Inh [10] [%]	%Inh ([1]; 1 µM)	%Inh ([2]; 1 µM)	%Inh ([3]; 1 µM)	%Inh ([4]; 1 µM)	%Inh ([5]; 1 µM)	%Inh ([6]; 1 µM)	%Inh ([7]; 1 µM)	%Inh ([8]; 1 µM)	%Inh ([9]; 1 µM)	%Inh ([10]; 1 µM)
Cc1ccc(C(=O)NCC(N)=O)cc1-n1c(C)cc(OCc2ccc(F)cc2F)c(Br)c1=O	0	0	0	0	25	19	22	3	12	29	–	–	–	–	–	–	–	–	–	–
CC(=O)Nc1ccc(COc2ccc(Nc3ccnc4cc(-c5ccccn5)ccc34)cc2)cc1.Cl [GW440148]	0	0	6	5	0	0	0	13	0	56	–	–	–	–	–	–	–	–	–	–
Fc1ccc(-c2nn3c(OCC(F)(F)F)cccc3c2-c2ccncc2)cc1 [GW514784]	0	0	0	0	0	0	0	24	32	13	–	–	–	–	–	–	–	–	–	–
Nc1nc(-c2ccc3c(N)n[nH]c3c2)cc(N2CCCC2)n1 [GSK2227430]	0	4	12	0	0	6	0	6	0	1	–	–	–	–	–	–	–	–	–	–
O=C1Cc2cc(Nc3nc(NCc4cccc(S(=O)(=O)C(F)(F)F)c4)ncc3C(F)(F)F)ccc2N1	0	0	0	10	0	32	3	5	10	0	–	–	–	–	–	–	–	–	–	–
O=C(NOCC1CC1)c1ccc(F)c(F)c1Nc1ccc(I)cc1Cl	0	0	0	0	0	0	0	0	0	0	–	–	–	–	–	–	–	–	–	–
COc1cc(Nc2nccc(N3CCC(NC(=O)c4cccc(NC(C)=O)c4)C3)n2)cc(OC)c1OC (stereo not drawn) [GSK1379754]	32	38	98.6	1	67	50	53	0	0	20	–	–	–	–	–	–	–	–	–	–
COCCNC(=O)c1ccc(-c2cc(C(=O)NC3CC3)cc(F)c2C)cc1 [GW868318]	37	22	25	13	0	41	0	0	14	20	–	–	–	–	–	–	–	–	–	–
COc1ccc(Nc2ncc(C#N)c(Nc3ccccc3C(N)=O)n2)cc1N1CCN(C)CC1.Cl [GSK1558669]	0	30	98.2	99.7	98.7	100	100	44	87	86	–	–	–	–	–	–	–	–	–	–
CN1c2ccc(CNc3ccc(F)cc3)cc2-c2c(cnn2C)S1(=O)=O	0	15	0	3	0	24	0	0	0	0	–	–	–	–	–	–	–	–	–	–
Cc1cn2c(=O)cc(N3CCOCC3)nc2n1Cc1cccc(Cl)c1Cl [GSK2334006]	29	2	10	0	0	2	38	6	8	28	–	–	–	–	–	–	–	–	–	–
NCCNS(=O)(=O)c1ccc(-c2ccnc3[nH]ccc23)cc1 [GSK977617]	0	–	–	–	–	–	–	–	–	–	–	35% and 28%	97% and 94.8%	88% and 77%	21% and 2%	21% and 18%	22% and 0%	44% and 0%	80% and 62%	21% and 16%
Cc1cccc(-c2nc(-c3ccc(S(C)(=O)=O)cc3)sc2-c2ccncc2)c1	20	0	13	0	0	33	27	0	0	23	–	–	–	–	–	–	–	–	–	–
O=c1cc(N2CCOCC2)nc2n(Cc3cccc(C(F)(F)F)c3)ccn12 [GSK2297543]	0	0	0	0	0	14	19	0	0	12	–	–	–	–	–	–	–	–	–	–
Cc1c(Cn2c(C)nn3c(=O)cc(N4CCOC(C)C4)nc23)cccc1C(F)(F)F (stereo not drawn) [GSK2344444]	0	0	7	2	0	0	13	0	0	28	–	–	–	–	–	–	–	–	–	–
COC(=O)Nc1nc2cc(Oc3ccc(NC(=O)Nc4cc(F)ccc4F)cc3)ccc2[nH]1.Cl [GW701424]	0	23	12	0	0	0	0	16	0	29	–	–	–	–	–	–	–	–	–	–
